In the library only some 2.4% were active in any assay of this set; here they are far more common.
SENP6 block – inhibitors of human SENP6 protease | Q9GZR1 | Recombinant SENP6 catalytic domain, aminoluciferin luminescence | inhibition, % at 10 µM | 330,000 compounds, 1.8% hits;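 active = inhibition above about 50% at the single tested dose, limit read from the data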;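 also: plate controls were DMSO wells with enzyme for no effect and DMSO wells lacking enzyme for full effect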
SENP7 inh – blocks the human protease SENP7; Q9BQF6; recombinant SENP7, Z-RLRGG-aminoluciferin luminescence, 40 min; inhibition, % at 5 µM; 330,000 compounds, 1.5% hits; AID 434973;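 active = inhibition above about 50% at the single test dose, limit read from the data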;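 also: plate controls were DMSO with enzyme for no effect and no enzyme buffer wells for full effect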
Target sequence (Q9BQF6 706-1050 limits assumed): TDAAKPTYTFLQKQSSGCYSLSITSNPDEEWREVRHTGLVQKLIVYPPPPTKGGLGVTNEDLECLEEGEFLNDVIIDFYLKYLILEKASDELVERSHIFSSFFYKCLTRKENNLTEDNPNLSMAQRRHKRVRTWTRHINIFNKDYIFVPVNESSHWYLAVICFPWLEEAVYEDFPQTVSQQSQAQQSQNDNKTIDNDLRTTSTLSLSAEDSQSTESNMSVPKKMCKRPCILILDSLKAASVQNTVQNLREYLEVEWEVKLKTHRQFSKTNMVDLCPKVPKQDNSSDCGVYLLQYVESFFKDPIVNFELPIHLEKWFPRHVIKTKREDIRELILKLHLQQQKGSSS
Platelet DG rel – modulates dense granule release in human platelets | 300,000 compounds, 0.22% hits | human platelet-rich plasma, SFLLRN dense granule ATP release, luminescence | AID 1663 | inhibition, %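 (compounds screened at 7.5 µM in platelet-rich plasma)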;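 active = mean replicate score, as percent of positive control, at or above 50; inconclusive = mean below 50 but at least one replicate at or above 50; inactive = mean and every replicate below 50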
SENP8 block-1 – inhibitors of human SENP8 protease. purified SENP8, Z-RLRGG-aminoluciferin cleavage, luminescence. inhibition, % at 10 µM. 330,000 compounds, 1.2% hits. AID 2540; in the data active = inhibition above about 50%
SENP8 block-2 – inhibitors of human SENP8 protease; Q96LD8; recombinant SENP8, Nedd8 substrate fluorescence; inhibition, % at 20 µM; 360,000 compounds, 0.64% hits; AID 602440; in the data active = inhibition mostly above about 40%, no sharp cut-off; inactive = mostly below about 27%
SENP8 conf – confirmation of human SENP8 protease inhibitors; shares compounds with SENP7 inh; Recombinant SENP8, Z-RLRGG-aminoluciferin luminescence, 60 min; inhibition, % at 12.5 µM; 6,200 compounds, 40% hits; AID 488912;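 active = mean inhibition across replicates above about 50%, limit read from the data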
SENP6 conf – confirmation of human SENP6 protease inhibitors; shares compounds with SENP7 inh; recombinant SENP6, Z-RLRGG-aminoluciferin luminescence; inhibition, % at 12.5 µM; 6,200 compounds, 58% hits; AID 488915
SENP7 confirm – confirmation of human SENP7 protease inhibitors; shares compounds with SENP7 inh; recombinant SENP7, Z-RLRGG-aminoluciferin luminescence, 40 min; inhibition, % at 12.5 µM; 6,200 compounds, 69% hits; AID 488917
Casp3 SENP sel – inhibits human caspase-3 in SENP selectivity test. shares compounds with SENP7 inh. purified caspase-3, Z-DEVD-aminoluciferin luminescence, 60 min. inhibition, % at 12.5 µM. 6,200 compounds, 60% hits;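 active = mean inhibition above about 50%, limit read from the data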;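 also: plate controls were enzyme with DMSO for no effect and wells without caspase-3 for full effect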
Target sequence (P42574 28-227 limits assumed): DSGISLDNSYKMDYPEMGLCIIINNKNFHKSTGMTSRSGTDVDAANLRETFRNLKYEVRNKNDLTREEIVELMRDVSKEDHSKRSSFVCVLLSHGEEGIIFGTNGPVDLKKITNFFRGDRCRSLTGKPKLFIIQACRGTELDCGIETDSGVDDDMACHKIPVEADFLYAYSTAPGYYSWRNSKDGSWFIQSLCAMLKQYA
SENP luc ctr – interferes with luciferase luminescence in SENP counter-screen | shares compounds with SENP7 inh | Pre-incubated SENP8/Z-RLRGG-aminoluciferin, luciferase luminescence interference | inhibition, % at 12.5 µM | 6,200 compounds, 39% hits | AID 488919;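 active = mean inhibition above about 50% when retested at one dose, limit read from the data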;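 also: plate controls were DMSO wells with completed reaction for no effect and substrate without enzyme for full effect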
Numbers without * were called inactive; ? = inconclusive; nt = not tested or not shown.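 The calls were made as follows, unless noted: active = mean inhibition above about 50% in the one-dose retest (limit read from the data); inactive = the rest.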

SMILES	SENP6 block	SENP7 inh	Platelet DG rel	SENP8 block-1	SENP8 block-2	SENP8 conf	SENP6 conf	SENP7 confirm	Casp3 SENP sel	SENP luc ctr
CCC(=O)Nc1cccc(-c2nc3ccccc3o2)c1	-16	-7	8	-15	-9	nt	nt	nt	nt	nt
Cc1cc(C)c(S(=O)(=O)Nc2cc(SCC(=O)O)c(O)c3ccccc23)cc1C	nt	nt	-6	nt	nt	nt	nt	nt	nt	nt
Cn1ccnc1C(OC(=O)c1ccccc1)C(F)(F)F (stereo not given)	-14	-5	1	-4	7	nt	nt	nt	nt	nt
CCc1sc(C(=O)Nc2nc(C)cs2)cc1C	85*	65*	6	68*	-44	70*	69*	92*	69*	69*
O=C(Nc1cnc2sccn2c1=O)c1ccc(Cl)cc1Cl	29	56*	-8	-9	-23	14	13	35	53*	16
NC(=Nc1ccc(Br)cc1)c1ccccc1	-8	4	4	-14	6	nt	nt	nt	nt	nt
Cc1ccc(C(=O)Nc2nc3ccccc3[nH]2)cc1	93*	97*	16	93*	-3	10	8	-4	48	10
NC(=O)c1cnn(-c2cc(Oc3ccccc3)ncn2)c1N	-4	3	3	-4	6	nt	nt	nt	nt	nt
O=C(N/N=C/c1ccco1)C1CCCC1	-7	-4	23	-1	-1	nt	nt	nt	nt	nt
O=C(O)c1cc(N/N=C/c2ccc(N3CCOCC3)cc2)ccc1Cl	-17	31	-2	51*	-284	75*	73*	94*	23	75*
Cc1cc2nc(-c3ccc(SCC(=O)Nc4ccc(S(=O)(=O)NC5CC5)cc4)nc3)[nH]c2cc1C	29	63*	-7	1	-418	13	18	78*	39	20
Cn1c(/C=C/c2ccccc2)nc2ccccc21	99*	99*	81*	97*	-409	99*	100*	103*	99*	98*
Cc1ccccc1NC(=O)Cn1c(C)nc2ccc(NC(=O)C3CC3)cc2c1=O	-7	71*	-1	4	-2	6	5	13	8	2
CCc1ccc(NSc2ccccc2[N+](=O)[O-])cc1	-15	56*	9	2	26	7	8	-7	0	1
Cc1ccc2oc3nc(C)c(C(=O)O)cc3c(=O)c2c1	88*	92*	nt	81*	-494	6	44	68*	80*	56*
Cc1ccc(C(=O)Nc2nc(C)c(C)s2)o1	74*	79*	25	58*	-49	7	72*	92*	91*	75*
COc1ccc(Br)cc1-c1noc(-c2ccccc2F)n1	-23	6	7	-12	21	nt	nt	nt	nt	nt
Nc1c2c(nc3sc4c(c13)CCCCC4)CCCCC2	73*	74*	-3	57*	2	25	23	39	19	3
Cn1cc(Cl)c(C(=O)NNC(=S)NCc2ccco2)n1	8	4	1	-2	-1	nt	nt	nt	nt	nt
COc1ccc(C(=O)N[C@H](C(=O)Nc2nc3ccccc3[nH]2)C(C)C)cc1	-21	5	-4	5	7	nt	nt	nt	nt	nt
NN=C(c1cccc([N+](=O)[O-])c1)c1cccc([N+](=O)[O-])c1	-13	13	3	-6	13	nt	nt	nt	nt	nt
N#CCN1CCC2(O)CCCCC2C1c1ccc2c(c1)OCO2 (stereo not given)	-12	-2	2	2	12	nt	nt	nt	nt	nt
Cn1c(NC(=O)c2ccc(F)cc2)nc2ccccc21	80*	78*	5	65*	-36	46	75*	95*	86*	17
Fc1ccc(NC(=S)Nc2cccc3ccccc23)cc1F	62*	21	46	48	-388	11	6	16	11	9
CC(=O)c1cccc(NC(=O)c2cnn3ccccc23)c1	57*	41	29	44	16	40	39	78*	78*	56*
SMILES	SENP6 block	SENP7 inh	Platelet DG rel	SENP8 block-1	SENP8 block-2	SENP8 conf	SENP6 conf	SENP7 confirm	Casp3 SENP sel	SENP luc ctr
Cc1ccc(S(=O)(=O)N(C)C)cc1NC(=S)N1CCN(Cc2ccc3c(c2)OCO3)CC1	2	14	-4	5	10	nt	nt	nt	nt	nt
COc1ccc(-c2cc(-c3cc(F)ccc3O)[nH]n2)cc1OC	72*	83*	4	69*	-7	86*	84*	95*	36	83*
O=c1c2ccccc2sc2ccc(NCCCN3CCOCC3)cc12	15	13	-1	5	-4	nt	nt	nt	nt	nt
O=[N+]([O-])c1ccc(O)c(C=Nc2cccc3ccccc23)c1	58*	19	3	61*	-422	9	12	0	1	0
Cn1cc(/C=C/C(=O)c2ccccc2)c2ccccc21	69*	79*	5	63*	-252	6	74*	89*	45	43
C=CCN(Cc1cc(OC)ccc1OC)C(=O)c1cc2ccc(OC)cc2[nH]1	10	8	-2	4	-25	nt	nt	nt	nt	nt
Cc1ccccc1CNC(=O)C(=O)NCC1OCCCN1S(=O)(=O)c1cccs1 (stereo not given)	10	-4	2	2	-3	nt	nt	nt	nt	nt
COC1(NC(=O)c2ccccc2)C(C)=CC(=O)C=C1C	-9	-4	3	-1	9	nt	nt	nt	nt	nt
CC(C)c1cc(C(=O)Nc2cccnc2)no1	62*	63*	5	40	13	61*	56*	86*	88*	65*
Cc1csc(NC(=O)c2ccc3c(c2)OCO3)n1	85*	86*	3	75*	-19	43	80*	96*	90*	82*
COc1ccc(NC(=O)c2cc3ccccn3n2)cc1	71*	69*	?	58*	15	77*	75*	94*	88*	79*
O=C(/C=C/Nc1ccccc1)c1ccccc1	100*	96*	37	93*	-60	90*	96*	101*	96*	54*
O=C(COC(=O)c1cc([N+](=O)[O-])ccc1N1CCOCC1)Nc1c(Cl)cccc1C(F)(F)F	4	4	10	5	17	nt	nt	nt	nt	nt
CN1/C(=C\C(=O)c2cccs2)Sc2ccccc21	86*	-4	-5	82*	-497	91*	90*	100*	92*	92*
Cc1ccc(-n2ncc(-c3n[nH]c(=S)o3)c2N)cc1C	nt	nt	nt	nt	14	nt	nt	nt	nt	nt

Screening data deposited in PubChem by several laboratories.
